Assay in all cases: growth (OD600 after 10 h); higher = more growth (less inhibition)
In assay [1] the test system is E. coli TESEC Alr+ wild-type control. As to conditions: compound 0.1 mM; raw OD600 reference: median of DMSO wells 0.241, cell-free background 0.041. On the procedure: (§1)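 TESEC Mtb Alr E. coli, or the Alr+ wild-type control, in 384-well plates with Prestwick library compounds at 0.1 mM and 1% DMSO, across arabinose induction levels of 1E3 to 1E7 nM. Growth is read as OD600 after 10 h at 37 °C in triplicate biological replicates.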

Assay [2] relates to E. coli TESEC Mtb Asd. To be noted: compound 0.1 mM. As to the method: (§2)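 TESEC E. coli strains in which the native enzyme is deleted and replaced by arabinose-inducible Mtb Asd, DapB, CysH or TrpD, each grown in its selective medium. Strains were screened against the Prestwick library at 0.1 mM and 1% DMSO in 384-well format at low and high arabinose induction. Growth is read as OD600 after 10 h in triplicate.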

Assay [3] relates to E. coli TESEC Mtb Alr. As to conditions: compound 0.1 mM. On the procedure:
(§3)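 TESEC Mtb Alr E. coli (ΔaraC ΔtolC ΔentC Δalr ΔdadX, arabinose-inducible Mtb Alr) or the Alr+ wild-type control strain, grown in defined M9-fructose medium without D-alanine in 96-well plates with Prestwick library compounds at 0.1 mM and 1% DMSO. Low Alr induction is 0.1 µM arabinose and high induction is 10 mM arabinose.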

The test system of assay [4] is E. coli TESEC Mtb DapB. As to conditions: compound 0.1 mM. As to the method:
as §2

Assay [5] deals with E. coli TESEC Mtb Alr. To be noted: compound 0.1 mM. As to the method:
as §1
The source holds these as a separate data set.

Assay [6] has as its system E. coli TESEC Alr+ wild-type control. To be noted: compound 0.1 mM; raw OD600 reference: median of DMSO wells 0.49, cell-free background 0.052. On the procedure: as §3
Where [7] appears, read: arabinose induction (level): High, raw OD600 reference: median of DMSO wells 0.331, cell-free background 0.041.
Where [8] appears, read: arabinose induction (level): Low, raw OD600 reference: median of DMSO wells 0.417, cell-free background 0.041.
Setting [9] is: arabinose 100 nM, raw OD600 reference: median of DMSO wells 0.413, cell-free background 0.052.
Where [10] appears, read: arabinose 10000000 nM, raw OD600 reference: median of DMSO wells […], cell-free background 0.052.
The mark [11] stands for this setting: arabinose induction (level): High, raw OD600 reference: median of DMSO wells […], cell-free background 0.041.
The mark [12] stands for this setting: arabinose induction (level): Low, raw OD600 reference: median of DMSO wells 0.227, cell-free background 0.041.
Where [13] appears, read: arabinose 1000 nM, raw OD600 reference: median of DMSO wells 0.294, cell-free background 0.041.
[14] abbreviates: arabinose 10000 nM, raw OD600 reference: median of DMSO wells 0.264, cell-free background 0.041.
The mark [15] stands for this setting: arabinose 100000 nM, raw OD600 reference: median of DMSO wells 0.201, cell-free background 0.041.
[16] abbreviates: arabinose 1000000 nM, raw OD600 reference: median of DMSO wells 0.193, cell-free background 0.041.
[17] abbreviates: arabinose 10000000 nM, raw OD600 reference: median of DMSO wells 0.146, cell-free background 0.041.

From the supplement of paper PMC9262897, “Low-cost anti-mycobacterial drug discovery using engineered E. coli” (Nature Communications, 2022) come the findings set out here.

Counter-ions that a name gives are not always drawn. ± gives the standard deviation of the averaged measurements.

For `NCC(CC(=O)O)c1ccc(Cl)cc1` (racemic) [Baclofen (R,S)], the growth in assay [1] came to 0.248 ± 0.011; in assay [2] (setting [7]), 0.392 ± 0.032; in assay [2] (setting [8]) it was 0.422 ± 0.029; in assay [3] (setting [9]), 0.408 ± 0.0092; in assay [3] (setting [10]), 0.361 ± 0.026.
As to `Cc1cc(C(C#N)c2ccc(Cl)cc2)c(Cl)cc1NC(=O)c1cc(I)cc(I)c1O` (stereo not given) [Closantel], the growth was determined as 0.067 ± 0.0041 in assay [1]; 0.0773 ± 0.0025 in assay [2] (setting [7]); 0.0874 ± 0.0013 in assay [2] (setting [8]); 0.137 ± 0.042 in assay [3] (setting [9]); 0.145 ± 0.043 in assay [3] (setting [10]).
As for `CCC1(c2cccc(O)c2)CCCCN(C)C1` (stereo not given) [Meptazinol hydrochloride], the growth in assay [1] worked out at 0.2565 ± 0.0013; in assay [2] (setting [7]), 0.176 ± 0.04; in assay [2] (setting [8]) it was 0.41 ± 0.095; in assay [4] (setting [11]), 0.215 ± 0.026; in assay [4] (setting [12]), 0.217 ± 0.024; in assay [3] (setting [9]), 0.411 ± 0.014. For the same compound, the growth in assay [3] (setting [10]) was 0.323 ± 0.023.
Turning to `CCC(=O)O[C@H]1CC[C@H]2[C@@H]3CCC4=CC(=O)CC[C@]4(C)[C@H]3CC[C@]12C` [Testosterone propionate], the growth in assay [1] was found to be 0.157 ± 0.016; in assay [5] (setting [13]) it was 0.145 ± 0.0086; in assay [5] (setting [14]), 0.261 ± 0.0051; in assay [5] (setting [15]) it was 0.12 ± 0.0075; in assay [5] (setting [16]) it was 0.107 ± 0.0037; in assay [5] (setting [17]), 0.117 ± 0.015. In addition, the growth in assay [2] (setting [7]) came out at 0.336 ± 0.065; in assay [2] (setting [8]), 0.454 ± 0.04; in assay [3] (setting [9]) it was 0.269 ± 0.18; in assay [3] (setting [10]), 0.148 ± 0.025.
As for `COc1ccc(CN2CCNCC2)c(OC)c1OC` [Trimetazidine dihydrochloride], the growth in assay [1] worked out at 0.228 ± 0.0052; in assay [5] (setting [13]), 0.3105 ± 0.0026; in assay [5] (setting [14]), 0.268 ± 0.0047; in assay [5] (setting [15]), 0.23 ± 0.024; in assay [5] (setting [16]), 0.172 ± 0.0071; in assay [5] (setting [17]), 0.162 ± 0.0046. For the same compound, the growth in assay [2] (setting [7]) is 0.301 ± 0.068; in assay [2] (setting [8]), 0.307 ± 0.11; in assay [3] (setting [9]), 0.409 ± 0.014; in assay [3] (setting [10]), 0.33 ± 0.019.
With `CCC(COC(=O)c1cc(OC)c(OC)c(OC)c1)(c1ccccc1)N(C)C` (stereo not given) [Trimebutine], the growth in assay [1] came to 0.13 ± 0.0031; in assay [5] (setting [13]), 0.142 ± 0.012; in assay [5] (setting [14]) it was 0.151 ± 0.011; in assay [5] (setting [15]) it was 0.116 ± 0.0031; in assay [5] (setting [16]), 0.0716 ± 0.0024; in assay [5] (setting [17]) it was 0.101 ± 0.015. In addition, the growth in assay [2] (setting [7]) stood at 0.205 ± 0.033; in assay [2] (setting [8]) it was 0.245 ± 0.085; in assay [3] (setting [9]) it was 0.403 ± 0.0063; in assay [3] (setting [10]), 0.119 ± 0.0083.
As for `CC(=O)O[C@H]1C[C@H](O[C@H]2[C@@H](O)C[C@H](O[C@H]3[C@@H](O)C[C@H](O[C@H]4CC[C@@]5(C)[C@H](CC[C@@H]6[C@@H]5C[C@@H](O)[C@]5(C)[C@@H](C7=CC(=O)OC7)CC[C@]65O)C4)O[C@@H]3C)O[C@@H]2C)O[C@H](C)[C@H]1O[C@@H]1O[C@H](CO)[C@@H](O)[C@H](O)[C@H]1O` [Lanatoside C], the growth in assay [1] is 0.198 ± 0.0032; in assay [2] (setting [7]), 0.339 ± 0.04; in assay [2] (setting [8]) it was 0.417 ± 0.057; in assay [4] (setting [11]), 0.184 ± 0.021; in assay [4] (setting [12]), 0.233 ± 0.03; in assay [3] (setting [9]), 0.4014 ± 0.0037. In assay [3] (setting [10]), the growth stood at 0.354 ± 0.0094.
For `NCC(O)c1ccc(O)cc1` (racemic) [(+,-)-Octopamine hydrochloride], the growth in assay [1] came out at 0.258 ± 0.0024; in assay [2] (setting [7]) it was 0.483 ± 0.015; in assay [2] (setting [8]), 0.45 ± 0.018; in assay [3] (setting [9]) it was 0.408 ± 0.015; in assay [3] (setting [10]), 0.337 ± 0.014.
In the case of `CC[N+]1(C)CCCC(OC(=O)C(O)(c2ccccc2)c2ccccc2)C1` (stereo not given) [Pipenzolate bromide], the growth in assay [1] stood at 0.217 ± 0.0052; in assay [5] (setting [13]) it was 0.284 ± 0.014; in assay [5] (setting [14]), 0.258 ± 0.012; in assay [5] (setting [15]), 0.169 ± 0.0056; in assay [5] (setting [16]), 0.186 ± 0.0047; in assay [5] (setting [17]), 0.133 ± 0.0034. The growth in assay [2] (setting [7]) worked out at 0.299 ± 0.035; in assay [2] (setting [8]), 0.469 ± 0.025; in assay [3] (setting [9]), 0.409 ± 0.023; in assay [3] (setting [10]), 0.348 ± 0.025.
In the case of `O=c1[nH]c2ccccc2n1CCCN1CCC(n2c(=O)[nH]c3cc(Cl)ccc32)CC1` [Domperidone], the growth in assay [1] amounted to 0.129 ± 0.0039; in assay [2] (setting [7]) it was 0.1177 ± 0.0011; in assay [2] (setting [8]), 0.176 ± 0.018; in assay [3] (setting [9]) it was 0.41 ± 0.0087; in assay [3] (setting [10]), 0.246 ± 0.0035.
For `CCCC(C)(COC(N)=O)COC(=O)NC(C)C` (stereo not given) [Carisoprodol], the growth in assay [1] came to 0.237 ± 0.008; in assay [5] (setting [13]), 0.287 ± 0.011; in assay [5] (setting [14]), 0.283 ± 0.0077; in assay [5] (setting [15]), 0.211 ± 0.014; in assay [5] (setting [16]), 0.198 ± 0.0098; in assay [5] (setting [17]) it was 0.142 ± 0.0024. The growth was 0.268 ± 0.02 in assay [2] (setting [7]), 0.322 ± 0.083 in assay [2] (setting [8]), 0.403 ± 0.01 in assay [3] (setting [9]) and 0.341 ± 0.015 in assay [3] (setting [10]).
As for `O=C(NCNC(=O)NC1C(=O)NC(=O)N1CO)NC1C(=O)NC(=O)N1CO` (stereo not given) [Imidurea], the growth in assay [1] worked out at 0.231 ± 0.0035; in assay [2] (setting [7]), 0.336 ± 0.057; in assay [2] (setting [8]), 0.358 ± 0.074; in assay [6], 0.545 ± 0.022; in assay [3] (setting [9]) it was 0.44 ± 0.021; in assay [3] (setting [10]), 0.345 ± 0.012.
On to `C#C[C@]1(O)CC[C@H]2[C@@H]3CCC4=CC(=O)CC[C@]4(C)[C@H]3CC[C@@]21C` [Ethisterone], for which the growth in assay [1] amounted to 0.237 ± 0.0043; in assay [5] (setting [13]), 0.28 ± 0.01; in assay [5] (setting [14]), 0.2589 ± 0.0022; in assay [5] (setting [15]) it was 0.21 ± 0.015; in assay [5] (setting [16]), 0.172 ± 0.0021; in assay [5] (setting [17]), 0.1381 ± 0.001. In addition, the growth in assay [2] (setting [7]) was 0.344 ± 0.057; in assay [2] (setting [8]) it was 0.41 ± 0.063; in assay [3] (setting [9]), 0.408 ± 0.0092; in assay [3] (setting [10]), 0.39 ± 0.055.
As to `Oc1ccc2c3c1O[C@H]1[C@@H](O)CC[C@@]4(O)[C@@H](C2)N(CC2CCC2)CC[C@]314` [Nalbuphine hydrochloride], the growth in assay [1] was 0.233 ± 0.0039; in assay [2] (setting [7]) it was 0.381 ± 0.095; in assay [2] (setting [8]), 0.453 ± 0.036; in assay [3] (setting [9]), 0.4293 ± 0.0018; in assay [3] (setting [10]), 0.351 ± 0.015.
